Bioassay records as filed in PubChem.
FECH inh: inhibitors of human ferrochelatase, primary screen, biochemical, purified FECH, Ni-mesoporphyrin absorbance; Ni-mesoporphyrin absorbance 550 nm; calls only at 10 µM (by protocol); hit rate 3.3% among 20,000; AID 1671448, 2021;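 active = enzyme reaction rate more than 3 SD below the solvent-only control wells on the same plate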;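 also: lower slope than DMSO wells means FECH inhibition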
Target sequence (P22830 whole entry, looked up): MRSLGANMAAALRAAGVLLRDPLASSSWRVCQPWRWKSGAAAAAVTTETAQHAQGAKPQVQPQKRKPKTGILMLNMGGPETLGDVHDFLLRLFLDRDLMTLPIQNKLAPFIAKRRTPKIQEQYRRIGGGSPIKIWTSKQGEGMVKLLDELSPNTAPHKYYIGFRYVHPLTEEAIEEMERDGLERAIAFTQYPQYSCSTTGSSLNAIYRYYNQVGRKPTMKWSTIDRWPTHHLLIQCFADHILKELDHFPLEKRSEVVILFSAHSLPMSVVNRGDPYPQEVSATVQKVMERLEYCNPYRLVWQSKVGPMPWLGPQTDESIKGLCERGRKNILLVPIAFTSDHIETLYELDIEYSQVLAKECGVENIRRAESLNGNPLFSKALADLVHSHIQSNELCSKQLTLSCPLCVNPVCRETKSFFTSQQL
Large screens that a line does not name were inactive. Many of the other results were omitted from the sample, so hits are more common in it than they were.

COc1ccc(CN2CCCN(Cc3ccccc3Cl)S2(=O)=O)cc1	none
O=C(Nc1ccc2ncsc2c1)c1cccc(CN2CCCC(O)C2)c1 (configuration not stated)	FECH inh active
COc1ccc(NC(=O)CN2C(=O)CCc3cc(S(=O)(=O)N4CCCC4)ccc32)cc1OC	none
Cc1ccc(S(=O)(=O)N2CCN(c3nc(C)cc(N4CCN(C)CC4)n3)CC2)cc1	none
C=CCc1cc(C(=O)N2CCN(C)C3(CCN(C)CC3)C2)ccc1OC	none
CCCNC(=O)c1[nH]cnc1C(=O)NC1CCCC1	none
COc1ccc(S(=O)(=O)N2CCN(c3nc(C)cc(N(C)C)n3)CC2)cc1	none
Cc1ccc(C2(O)CCN(C(=O)Cc3c(C)nc(C)[nH]c3=O)CC2)nc1	none
Cc1ccccc1CNS(=O)(=O)c1ccc2c(c1)CCN2C(=O)CCC(=O)N1CCOCC1	none
COc1ccc(CN2CCCN(CC(=O)Nc3ccccc3F)S2(=O)=O)cc1	none
CCOCCCNC(=O)C1CCN(c2ccc(-c3cccc(C)c3)nn2)CC1	none
CC(Cc1ccccn1)N(C)C(=O)C(C)(C)n1cccc1 (configuration not stated)	none
O=C(Nc1ccccc1)c1cc2n(n1)CCCN(C(=O)[C@H]1C[C@@H]3C=C[C@H]1C3)C2	none
CC(C)c1ccc2c(c1)-c1ccccc1S(=O)(=O)N2CC(=O)NCCSC1CCCCC1	none
CCOc1ccc(-c2nc(CSc3nc4c(c(=O)[nH]3)CCCC4)c(C)o2)cc1	none
COc1cccc(NC(=O)CN2CCCN(Cc3cccc(F)c3)S2(=O)=O)c1	none
Cc1ccc(NC(=O)CNc2nccc(-c3ccc(C)nc3C)n2)c(F)c1	none
CCCNC(=O)c1[nH]cnc1C(=O)NC1CCCCC1	none
Cc1ccc(NS(=O)(=O)c2cc(N3C(=O)CCS3(=O)=O)ccc2C)cc1C	none
Cc1ccc(N2C(=O)CCS2(=O)=O)cc1S(=O)(=O)Nc1ccccc1Br	none
COc1ccc(CC2CN(Cc3cnc(-c4ccccn4)nc3)CCO2)cc1 (configuration not stated)	none
O=C(c1cn[nH]n1)N1CCN(CCCOc2ccc(F)cc2)CC1	none
COc1cccc(F)c1-c1cncnc1	none
COc1cc(NCC(c2ccccn2)N2CCOCC2)ncn1 (configuration not stated)	none
COc1cccc(-c2c(NCc3ccccc3)oc3c2c(=O)n(C)c(=O)n3C)c1OC	none
Cc1ccc(NC(=O)CN2CCCN(Cc3ccccc3)S2(=O)=O)cc1C	none
COC(=O)c1ccc(C(=O)OC)c(NC(=O)N2CCN(Cc3nc4cccnc4n3-c3ccccc3)CC2)c1	none
Cc1onc(-c2ccccc2)c1C(=O)N1Cc2cnc(CC(C)C)nc2C1	none
CCOc1ccc(N2CC(NC(=O)c3ccc(C)cc3)CC2=O)cc1 (configuration not stated)	none
CCCC(=O)N(Cc1nc2nc(C)cc(C)n2n1)c1cccc(Cl)c1	none
COc1ccc(N2C(=O)CCS2(=O)=O)cc1S(=O)(=O)Nc1ccc(Cl)cc1	none
CCN1CCc2c(sc(NC(=O)C(C)C)c2-c2nc3ccccc3s2)C1	none
O=S(=O)(Cc1ccccc1)NCCn1c(-c2ccccc2)nc2cccnc21	none
Cc1cc(NC(=O)CC(C)(C)C)n(-c2ncnc3c2cnn3-c2cccc(Cl)c2)n1	none
CN(C)c1nc(Nc2cccc(F)c2)c2cnn(-c3ccccc3)c2n1	none
CCN(CC1CCCO1)C(=O)c1cccc(-c2cn[nH]c2)c1 (configuration not stated)	none
CCc1c(C(=O)NCCSc2nnnn2C)[nH]c2ccccc12	none
CSc1ccc(CNC(=O)c2cc3n(n2)CC(C)(C(=O)NCc2ccc(F)cc2)N(C)C3=O)cc1 (configuration not stated)	none
CC(C)c1ccc2c(c1)-c1ccccc1S(=O)(=O)N2CC(=O)NCc1ccccn1	FECH inh active
CCOc1ccccc1NC(=O)CN1CCN(Cc2ccc(F)cc2Cl)S1(=O)=O	FECH inh active
Cc1cccc(NCc2cc(=O)n3[nH]c(-c4ccccc4C)nc3n2)c1	FECH inh active
CCOC(=O)c1cc2ccsc2n1CC(=O)Nc1ccc(OC)c(OC)c1	none
Cc1cnc(-c2nccn2CCC(=O)Nc2ccc(F)c(C)c2)[nH]1	none
CCc1c(C)nc2ncnn2c1Sc1ccc(NC(=O)c2ccccc2C)cc1	FECH inh active
CCOc1ccc(C(=O)Nc2ccc(Nc3nc(C)cc(Nc4ccc(C)cc4)n3)cc2)cc1	none
Cc1ccc(-n2c(CN3CCN(S(=O)(=O)c4cccc(Cl)c4)CC3)nc3cccnc32)cc1	none
Cc1cc(Cl)ccc1NC(=O)CCn1cnc2ccccc2c1=O	none
CCOc1ccc(CC(=O)Nc2cc(C)nn2-c2ncnc3c2cnn3-c2cccc(Cl)c2)cc1	none
Cc1ccc(-c2cc(N3CCN(S(=O)(=O)c4ccc(C(C)C)cc4)CC3)ncn2)cc1	none
CCc1nc(C)sc1CNC(=O)c1sccc1NC(C)=O	none
CC(CCc1ccccc1)NC(=O)CN1c2ccc(F)cc2-c2ccccc2S1(=O)=O (configuration not stated)	FECH inh active
Cc1ccc(-n2ncc3c(-n4nc(C)cc4NC(=O)C4CCCC4)ncnc32)c(C)c1	FECH inh active
COc1ccc(NC(=O)C(=O)c2ccco2)c(NC(=O)C(C)C)c1	none
CC(C)Oc1cccc(F)c1-c1cc(N2CCOCC2)nc(N)n1	none
CCOC(=O)c1ccccc1NC(=O)NCCn1c(-c2ccncc2)nc2cccnc21	FECH inh active
CCc1ccc2c(c1)-c1ccccc1S(=O)(=O)N2CC(=O)N1CCN(c2ccccc2)CC1	none
CCc1ccccc1NC(=O)CSc1ncnc2nc(N(C)C)sc12	none
O=C(CSCc1nc(-c2ccc(F)cc2)no1)N1CCNC1=O	none
Cc1c(CNC(=O)C(=O)c2c(-c3ccccc3)cc3ccccn23)cnn1C	none
CCC(C(=O)Nc1cc(OC)ccc1OC)n1c(C(=O)OC)cc2ccsc21 (configuration not stated)	none
Cc1cccc(CN2CCCN(CC(=O)Nc3ccccc3F)S2(=O)=O)c1	FECH inh active
CCOc1ccccc1NC(=O)CN1CCN(Cc2ccccc2C)S1(=O)=O	FECH inh active
Cc1cc(C(=O)N(C)Cc2ccoc2)c(NC(=O)C(C)(C)C)s1	none
CC(C)CCNC(=O)c1nc[nH]c1C(=O)N1CCC(O)(c2ccc(Cl)cc2)CC1	none
CCc1ccc2c(c1)-c1ccccc1S(=O)(=O)N2CC(=O)Nc1ccc(NC(C)=O)cc1	none
Cc1ccc(C(=O)Nc2cc(C)nn2-c2ncnc3c2cnn3-c2cccc(C)c2C)cc1	FECH inh active
COc1cccc(C(=O)Nc2cccc(OCc3cc(=O)n4ccc(C)cc4n3)c2)c1	none
COCC(=O)NCC(c1ccccc1C)N(C)C (configuration not stated)	none
Cc1ccc(-c2nc3cccnc3n2CCNS(C)(=O)=O)cc1	none
CCc1ccccc1NC(=O)CN1CCN(Cc2ccc(F)cc2Cl)S1(=O)=O	none
Cc1ccc(CNC(=O)c2[nH]cnc2C(=O)NC2CCCCC2)o1	none
CC(=O)c1ccc(N2CCN(S(=O)(=O)c3cc(C(=O)N4CCCCC4)cs3)CC2)cc1	none
CCCCN(Cc1nc2nc(C)cc(C)n2n1)C(=O)c1ccccc1C	none
CC(=O)Nc1nc2n(n1)C(c1ccc(Cl)cc1)C=C(c1ccc(Cl)cc1)N2 (configuration not stated)	none
COc1ccc(OCCNS(=O)(=O)c2cc(N3C(=O)CCS3(=O)=O)ccc2C)cc1	none
Cc1cc(C)cc(NC(=O)CN2CCN(Cc3ccc(F)cc3Cl)S2(=O)=O)c1	none
Cc1ccc(S(=O)(=O)N(CC(=O)c2ccccc2)c2nc3nc(C)cc(C)n3n2)cc1	none
Cc1ccccc1-c1nc2nc(CNc3cccc(C(F)(F)F)c3)cc(=O)n2[nH]1	none
CCCc1c(C)nc2ncnn2c1Sc1ccc(NC(=O)c2ccccc2C)cc1	FECH inh active
CCc1c(C)nc2ncnn2c1Sc1ccc(NC(=O)c2cccs2)cc1	none
O=C(CN1CCCN(Cc2ccccc2Cl)S1(=O)=O)Nc1cccc(Br)c1	none
Cc1ccc(N(Cc2nc3nc(C)cc(C)n3n2)C(=O)Cc2ccc(Cl)cc2)cc1	FECH inh active
O=C(NCCc1nc2cccnc2n1-c1ccccc1)Nc1ccc(Cl)cc1	none
